Compound activity as filed in PubChem BioAssay.
Shiga inhibitor – inhibitors of Shiga toxin in Vero cells; AID 2315; hit rate 9.2% among 290,000; inhibition, % at 38.7 µM; Vero cells, Shiga toxin protein synthesis inhibition reporter; in the data active means inhibition mostly above about 28%, no sharp cut-off; inactive means mostly below about 43%; further: 0% is about no effect
Giardia FBPA inh-1 – blocks Giardia fructose-bisphosphate aldolase activity. purified Giardia FBPA. Potency, µM (series often up to 59.6 µM), for inactives: at the highest dose activity, negative = inhibition, actives largely listed as inhibitors. hit rate 0.71% among 290,000. AID 2451; further: potency means the concentration at half of the fitted maximal effect; on the % scale 0 is the no-effect control and ±100 the full control effect; nearly all actives have a fitted effect of over 55% in size
Target sequence (A8B2U2 whole entry, looked up): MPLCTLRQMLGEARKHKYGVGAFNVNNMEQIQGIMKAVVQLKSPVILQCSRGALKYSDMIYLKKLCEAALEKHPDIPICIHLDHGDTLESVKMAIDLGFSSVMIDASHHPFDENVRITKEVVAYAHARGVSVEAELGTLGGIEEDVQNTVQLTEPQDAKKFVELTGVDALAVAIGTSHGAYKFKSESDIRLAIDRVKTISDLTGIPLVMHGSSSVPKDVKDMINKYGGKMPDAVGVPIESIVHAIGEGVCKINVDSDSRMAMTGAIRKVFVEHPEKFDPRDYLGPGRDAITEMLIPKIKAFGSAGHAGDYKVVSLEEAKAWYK
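Giardia FBPA (40 nM reagent) was preincubated 10 min at RT with compound (up to 57.5 uM final), then substrate plus GAPDH/TPI/NAD/arsenate coupling system with diaphorase/resazurin was added; resorufin fluorescence (525/598 nm) was read after 20 min.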
NS1 inh – influenza NS1 inhibition; Potency, µM (titrated, usually from 46.1 µM), without a hit: at the top dose activity, positive = more growth; hit rate 0.4% among 270,000; calls by dose curve; further: potency means the concentration at half of the fitted maximal effect; actives are rising curves; nearly all actives have a fitted effect of over 50% in size
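OD600 was taken as the measure of yeast growth restored by compound in an NS1-expressing S. cerevisiae strain. Cells had been washed out of glucose medium and diluted 1:100 into galactose -URA medium, pH 6.0.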
CHX counter – counter-screen hit for Shiga toxin inhibitors, cycloheximide. cell reporter, cycloheximide protein synthesis inhibition counterscreen. max response, %. hit rate 12% among 300,000. AID 2314; in the data active means max response mostly above about 13%, no sharp cut-off; inactive means mostly below about 14%; further: read at 38.3 µM for the half of the compounds with a filed dose; 0% is about no effect
LmPK inhibitor – LmPK (Leishmania mexicana) enzyme inhibition; purified LmPK, Kinase-Glo ATP luminescence, 1 h; Potency, µM (doses to about 57.5 µM), inactives show top-dose activity change, negative = inhibition, hits mostly inhibitors; hit rate 0.37% among 290,000; further: potency means the concentration at half of the fitted maximal effect; on the % scale 0 is the no-effect control and ±100 the full control effect
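Screened at intermediate enzyme activity to detect both inhibitors and activators: LmPK at 0.1 nM, with a 0.5 nM enzyme column as activation reference. PEP 0.5 mM, ADP 0.1 mM; ATP detected by luminescence after 1 h.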
Giardia growth – Giardia lamblia growth inhibition; hit rate 5% among 1,500; Giardia lamblia trophozoite growth inhibition; AID 2785; shares compounds with Giardia FBPA inh-1; Potency, µM (top dose mostly 57.5 µM), without a hit: at the top dose activity change, negative = inhibition, hits mostly inhibitors;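 further: potency means the concentration at half of the fitted maximal effect; trophozoites exposed to compound for 48 h at 37 °C; on the % scale 0 is the no-effect control and ±100 the full control effect; nearly all actives have a fitted effect of over 70% in size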
Mammalian tox – counter-screen for Giardia aldolase inhibitors: mammalian cell toxicity; hit rate 4% among 1,500; shares compounds with Giardia FBPA inh-1; mammalian cell viability counter-screen, qHTS; Potency, µM (series often up to 57.5 µM), inactives show at the highest dose viability change, negative = toxicity, most hits filed as inhibitors;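 further: Chinese hamster ovary cells used as mammalian cytotoxicity surrogate; viability measured as cellular ATP by luminescence; potency means the concentration at half of the fitted maximal effect; compound exposure lasted 48 h before reading; on the % scale 0 is the no-effect control and ±100 the full control effect; nearly all actives have a fitted effect of over 60% in size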
Giardia FBPA inh-2 – confirmation of Giardia fructose-bisphosphate aldolase inhibitors; shares compounds with Giardia FBPA inh-1; purified Giardia aldolase enzyme activity, qHTS; Potency, µM (top dose mostly 57.5 µM), for the others: top-dose activity change, negative = inhibition, usual class: inhibitors; hit rate 5% among 1,500; further: potency means the concentration at half of the fitted maximal effect; on the % scale 0 is the no-effect control and ±100 the full control effect; nearly all actives have a fitted effect of over 45% in size
Rabbit FBPA inh – selectivity test for Giardia aldolase inhibitors: rabbit aldolase; shares compounds with Giardia FBPA inh-1; Rabbit muscle FBPA enzyme inhibition, selectivity counter-screen; Potency, µM (doses to about 57.5 µM), for inactives: top-dose activity, negative = inhibition, usual class: inhibitors; hit rate 4% among 1,500; AID 2794; further: potency means the concentration at half of the fitted maximal effect; on the % scale 0 is the no-effect control and ±100 the full control effect; nearly all actives have a fitted effect of over 60% in size
GAPDH counter – GAPDH inhibition flagged for Giardia aldolase hits; Potency, µM (top dose mostly 57.5 µM), without a hit: at the highest dose activity change, negative = inhibition, usual class: inhibitors; GAPDH coupling enzyme counterscreen, biochemical, qHTS; hit rate 6% among 1,500; shares compounds with Giardia FBPA inh-1; AID 2795; further: potency means the concentration at half of the fitted maximal effect; on the % scale 0 is the no-effect control and ±100 the full control effect; nearly all actives have a fitted effect of over 55% in size
Numbers without * were called inactive; u = inconclusive; x = no result given; [ ] = dose if it differs, or a comment. An excerpt weighted towards active compounds, which were near 14% of everything screened. Unless noted, the call rests on the fitted dose curve; in most records, active means well fitted curve in the direction sought with a large enough effect; inconclusive means small, poorly fitted or top-dose-only effect, or another doubt; inactive means no such curve, though single readings can be large; an effect the other way counts as inactive or inconclusive.

SMILES	Shiga inhibitor	Giardia FBPA inh-1	NS1 inh	CHX counter	LmPK inhibitor	Giardia growth	Mammalian tox	Giardia FBPA inh-2	Rabbit FBPA inh	GAPDH counter
CCN1CCc2c(sc(NC(=O)Cc3ccccc3)c2C(=O)OC)C1	-1.2	14.1µM*	-0.7%	-2.7	-4.1%	4.8%[10.4 µM]	3.9%	8.9%	12.3%	15.6%
COc1cc(/C=N/n2c(=S)[nH]nc(C)c2=O)cc([N+](=O)[O-])c1O	10.6	15.8µM*	10.7%	-7.4	1.4%	u	-3.9%	2.1%	-9.3%	3.6%
O=C(OCCN1CCOCC1)c1ccc(O)cc1	x	-9.2%	19.6%	-0.8	-0.4%	x	x	x	x	x
CCOC(=O)N1CCN(C(=S)NC(=O)c2ccc(F)c(F)c2)CC1	-6.7	15.8µM*	1.4%	1.1	-13.4%	58.6%	-15.1%	2.5%	5.6%	10.2%
CCCC(=O)Nc1nnc(S(=O)(=O)N(CC(C)C)c2ccccc2)s1	20.5	4.3%	0.9%	1.7	-6.2%	x	x	x	x	x
COc1ccc(CN2CCN(C(C)C(=O)N(C)Cc3cccc(F)c3)CC2)cc1OC (centres undefined)	-2.1	15.8µM*	4.2%	2.7	-5.9%	u	2.8%	5.5%	5.9%	9.4%
NC(=O)c1c(NC(=O)c2ccccc2)sc2c1CCN(Cc1ccccc1)C2	4.9	15.8µM*	3.8%	12.8*	1.3%	u	-17.3%	0.5%	1.8%	9.9%
CCOC(=O)CN1C(=O)N[C@@H](c2ccccc2)[C@H](C(C)=O)[C@H]1C	x	5.8%[12.9 µM]	x	x	-2.7%[11.5 µM]	x	x	x	x	x
COc1ccc(CCNC(=O)c2ccc(SC)cc2OC)cc1	-12.0	13.3%	-8.7%	4.0	-0.8%	x	x	x	x	x
Cc1cnc(C(=O)Oc2ccc(-c3ccccc3)cc2)cn1	-6.0	-4.9%	5.7%	5.4	-1.3%	x	x	x	x	x
COc1ccc(OC)c(C2CC(=O)N3CN(c4cccc(Cl)c4C)CSC3=C2C#N)c1 (centres undefined)	-4.3	1.41µM*	-34.3%	1.2	-1.6%	u	-9.2%	-28.7%	u	u
COc1ccc(CN2CCN(C(=O)c3cccc(OC)c3OC)CC2)cc1OC	-8.9	19.9µM*	x	-2.0	0.5%	11.5%	0.7%	8.3%	3.9%	7.7%
CC(C)C(=O)Nc1sc2c(c1C(N)=O)CCN(Cc1ccccc1)C2	-2.0	28.2µM*	-0.3%	-0.8	2.1%	3.3%[10.4 µM]	-11.3%	0.6%	2.9%	-17.8%
O=C(NCCCn1ccnc1)Nc1ccc(Cl)c(Cl)c1	-20.8	5.9%	-35.8%	-2.7	1.2%	x	x	x	x	x
COC(=O)CNC(=O)[C@@]1(C)C=C[C@@H](Cc2ccccc2)N1C(=O)OC	x	-0.8%	x	x	x	x	x	x	x	x
S=C(NCc1ccccc1)Nc1nccs1	14.5	12.6µM*	-39.7%	11.4	-1.3%	-17.7%	-23.0%	1.1%	11.8%	-17.7%
CCOc1ccccc1NC(=O)CCCNC(=O)c1ccc(Cl)cc1	31.4	-2.2%	-5.1%	-2.7	0.0%	x	x	x	x	x
N/C(=N\OC(=O)c1ccccc1[N+](=O)[O-])c1ccccn1	26.0	-5.5%	x	12.2	-18.2%	x	x	x	x	x
O=c1oc2ccccc2c(O)c1Cc1c(O)c2ccccc2oc1=O	x	-0.2%	x	x	x	x	x	x	x	x
O=C1CSC(=S)N1	-7.7	7.94µM*	-1.0%	-0.5	-1.7%	-7.4%[38.3 µM]	-7.0%	0.8%	12.5%	10.9%
Cc1ccccc1C(=O)O/N=C(\c1ccccc1)c1ccccn1	-4.2	-2.5%	-26.8%	8.3	4.4%	x	x	x	x	x
